The test system of test [1] is Human papillomavirus type 1a protein E7 (residues 44-93). Briefly: small molecules binding HPV E7 44-93 – biochemical, small-molecule microarray, residues 44-93, 635 nm fluorescence, primary screen (AID 1108).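 Note: E7 fragment applied at 1 µg/mL in TBST for 1 h at 4 C; score combines spot fluorescence with its signal to noise ratio.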 The settings on record: fluorescence 635 nm, higher = more signal.
A short description of test [2]: hepatitis C replication reporter changes, two-sided – Huh7 cells, luciferase reporter, HCV replication inhibitor project, primary screen (AID 1109).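 Note: huh7 hepatoma cells harbouring a luciferase neomycin HCV replicon reporter; luciferase luminescence as measure of HCV replicon replication; test concentration not given here.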 Particulars: Huh7 HCV replicon luciferase reporter, 48 h; higher = more signal. Background: A reporter such as luciferase makes a cellular process visible.
In test [3] the target is Left-right determination factor 2 (Homo sapiens) (UniProt O00292). Briefly: small molecules binding LEFTY2 protein – biochemical, small-molecule microarray, 635 nm fluorescence scan, primary screen (AID 1110). The settings on record: higher = more signal.
In test [4] the target is Calmodulin-1 (Homo sapiens) (UniProt P0DP23). Briefly: small molecules binding calmodulin-1 with EGTA – biochemical, small-molecule microarray, Cy5-labelled CALM1, profiling panel (AID 1111).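 Note: labelled calmodulin applied in Tris saline Tween buffer holding calcium plus EGTA and DTT.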 The settings on record: Cy5-CALM1 binding fluorescence, higher = more signal.
The target is the same in test [5]. Nature of the test: small molecules binding Ca-loaded calmodulin-1 – biochemical, small-molecule microarray, Cy5-labelled CALM1, plus calcium, artefact control for SMM control-protein annotation, profiling panel (AID 1112).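 Note: score merges spot fluorescence with signal to noise from triplicate slides.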 Particulars: Cy5-CALM1 binding fluorescence, higher = more signal.
Test [6] is described as follows: probe aWnt5a binding to arrayed compounds – biochemical, biotinylated probe, 635/667 nm fluorescence, primary screen (AID 1113).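 Note: score merges 667 nm fluorescence intensity with signal-to-noise per printed feature.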 Particulars: small-molecule microarray, higher = more signal.
A short description of test [7]: probe aShh binding to arrayed compounds – biochemical, biotinylated probe, 635/667 nm fluorescence, primary screen (AID 1114).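 Note: probe is biotin-labelled aShh protein from a stem cell growth factor screen; measures binding of labelled protein to compounds printed on the slide; score merges feature fluorescence at 667 nm with signal-to-noise.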 The settings on record: small-molecule microarray, higher = more signal.
The nature of test [8]: probe aNog binding to arrayed compounds – biochemical, biotinylated probe, 635/667 nm fluorescence, primary screen (AID 1115).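 Note: probe is biotinylated aNog protein used at 0.15 µg/mL for 1 h at 4 C; z-score combines 667 nm fluorescence of each spot with its signal to noise.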 The settings on record: small-molecule microarray, higher = more signal.
Test [9] deals with Torsin-1A-interacting protein 1 (Homo sapiens) (UniProt Q5JTV8). Briefly: compound microarray binding of lysate hLAP1 – cell lysate, small-molecule microarray, COS7 lysate, 635/667 nm fluorescence, primary screen (AID 1116). The settings on record: 635 nm fluorescence, higher = more signal.
The target in test [10] is Alpha-bungarotoxin (Bungarus multicinctus) (UniProt P60615). Briefly: compounds binding labelled alpha-BTX control protein – biochemical, small-molecule microarray, Alexa647 label, 635/667 nm fluorescence, artefact control for SMM control protein annotation, profiling panel (AID 1117). The settings on record: alpha-BTX-A647 binding fluorescence, higher = more signal.
The next test has as its target Albumin (Bos taurus) (UniProt P02769). Briefly: compounds binding labelled BSA control protein – biochemical, small-molecule microarray, Alexa647 label, 635/667 nm fluorescence, artefact control for SMM control protein annotation, profiling panel (AID 1118).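 Note: score merges 667 nm emission intensity and signal-to-noise per printed compound spot.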 The settings on record: BSA-A647 binding, fluorescence 635 nm, higher = more signal.
A short description of test [11]: probe aXIP binding to arrayed compounds – biochemical, NeuroSMM set, 635/667 nm fluorescence, primary screen (AID 1119).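 Note: probe is the protein aXip251-270 applied at 1 µg/mL to compound-printed slides; binding of probe to printed compounds measured as 667 nm fluorescence plus signal to noise.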 The settings on record: small-molecule microarray, higher = more signal, called active from +8 up or from −8 down.
The nature of test [12]: probe aNOTCH3 binding on compound microarray – biochemical, small-molecule microarray, 635/667 nm fluorescence, primary screen (AID 1120).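 Note: probe is a biotin-tagged antibody raised against NOTCH3 rather than NOTCH3 protein; score merges spot fluorescence near 667 nm with spot signal to noise.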 Particulars: higher = more signal.
The nature of test [13]: probe aNOTCH2 binding on compound microarray – biochemical, small-molecule microarray, 635/667 nm fluorescence, primary screen (AID 1121).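 Note: score merges feature fluorescence read at 667 nm with its signal to noise.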 Particulars: higher = more signal.
The target of test [14] is Carbonic anhydrase 2 (Homo sapiens) (UniProt P00918). Nature of the test: compounds binding carbonic anhydrase 2 – biochemical, small-molecule microarray, Alexa647-labelled CAII, profiling panel (AID 1122). Particulars: CAII-A647 binding fluorescence, higher = more signal.
Test [15] can be described thus: COS7 lysate on small-molecule microarray, probe aHis, 635 nm (AID 1123).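 Note: z-score combines 667nm fluorescence intensity with signal-to-noise per printed compound spot.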 The settings on record: COS7 cell lysate, fluorescence, higher = more signal.
Test [16] in a line: probe aLAP1 signal on lysate-treated microarray – cell lysate, small-molecule microarray, COS7 lysate, primary screen (AID 1124).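 Note: lysate comes from COS7 cells expressing LAP1 and is applied at 0.3 µg/mL; score merges spot fluorescence near 667 nm with signal-to-noise over triplicate slides.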 The settings on record: probe aLAP1, fluorescence, higher = more signal.
The subject of the next test is Sam68 (KHDRBS1). Nature of the test: compounds binding KHDRBS1 protein – biochemical, small-molecule microarray, 635 nm fluorescence, primary screen (AID 1125).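 Note: score merges 667 nm channel intensity with signal to noise over triplicate slides.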 Particulars: higher = more signal.
In test [17] the test system is Chordin-like protein 2 (CHRDL2). Nature of the test: compounds binding chordin-like 2 – biochemical, small-molecule microarray, 635 nm fluorescence, primary screen (AID 1126).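 Note: printed compound slides probed with Chrdl2 protein at 4 µg/mL for 1 h at 4 C; score merges 667 nm emission intensity with signal to noise over three replicate slides.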 The settings on record: fluorescence 635 nm, higher = more signal.
The target in test [18] is Concanavalin-A (Canavalia ensiformis) (UniProt P02866). Nature of the test: compounds binding concanavalin A lectin – biochemical, small-molecule microarray, Alexa647 label, 635 nm, artefact control for SMM control protein annotation, primary screen (AID 1127).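 Note: z combines 667 nm emission intensity with signal-to-noise across three replicate slides.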 Particulars: ConA-A647 binding fluorescence, higher = more signal.

Calls of active or inactive are those of the source.

This is an account of results in PubChem BioAssay.

Sequence of Albumin (Bos taurus) (P02769 whole entry, looked up): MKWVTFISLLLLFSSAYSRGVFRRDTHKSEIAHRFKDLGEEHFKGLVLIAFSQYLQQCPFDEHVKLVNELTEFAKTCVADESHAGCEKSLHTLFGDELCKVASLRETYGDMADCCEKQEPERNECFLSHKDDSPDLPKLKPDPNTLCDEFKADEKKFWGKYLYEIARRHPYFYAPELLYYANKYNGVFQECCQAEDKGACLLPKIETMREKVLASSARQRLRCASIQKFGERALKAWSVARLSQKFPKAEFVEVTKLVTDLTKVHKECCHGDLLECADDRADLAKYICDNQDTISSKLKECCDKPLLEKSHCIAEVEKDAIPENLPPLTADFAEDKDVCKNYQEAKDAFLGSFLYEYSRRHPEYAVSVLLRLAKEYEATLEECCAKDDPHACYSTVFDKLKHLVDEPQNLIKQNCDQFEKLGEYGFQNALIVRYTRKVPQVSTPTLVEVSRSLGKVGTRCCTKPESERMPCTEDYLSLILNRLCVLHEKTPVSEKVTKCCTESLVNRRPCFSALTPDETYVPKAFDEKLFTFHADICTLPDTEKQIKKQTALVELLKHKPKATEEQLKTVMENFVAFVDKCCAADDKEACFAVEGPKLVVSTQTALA
Sequence of Torsin-1A-interacting protein 1 (Homo sapiens) (Q5JTV8 whole entry, looked up): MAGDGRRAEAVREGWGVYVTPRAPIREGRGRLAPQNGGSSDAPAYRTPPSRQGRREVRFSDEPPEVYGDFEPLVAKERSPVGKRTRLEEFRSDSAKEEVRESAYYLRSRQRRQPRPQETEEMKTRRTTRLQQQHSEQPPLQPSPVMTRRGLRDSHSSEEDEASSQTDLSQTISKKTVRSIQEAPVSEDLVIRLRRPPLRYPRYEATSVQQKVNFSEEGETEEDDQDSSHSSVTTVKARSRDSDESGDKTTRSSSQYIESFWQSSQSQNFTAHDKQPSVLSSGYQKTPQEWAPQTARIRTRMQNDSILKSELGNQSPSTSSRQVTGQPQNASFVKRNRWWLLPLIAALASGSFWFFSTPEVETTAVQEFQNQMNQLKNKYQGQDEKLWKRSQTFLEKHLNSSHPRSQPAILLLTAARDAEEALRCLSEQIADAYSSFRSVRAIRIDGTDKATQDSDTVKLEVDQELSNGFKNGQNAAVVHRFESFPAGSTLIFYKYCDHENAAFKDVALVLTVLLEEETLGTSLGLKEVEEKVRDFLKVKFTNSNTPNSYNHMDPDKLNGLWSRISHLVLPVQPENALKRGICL
Sequence of Left-right determination factor 2 (Homo sapiens) (O00292 whole entry, looked up): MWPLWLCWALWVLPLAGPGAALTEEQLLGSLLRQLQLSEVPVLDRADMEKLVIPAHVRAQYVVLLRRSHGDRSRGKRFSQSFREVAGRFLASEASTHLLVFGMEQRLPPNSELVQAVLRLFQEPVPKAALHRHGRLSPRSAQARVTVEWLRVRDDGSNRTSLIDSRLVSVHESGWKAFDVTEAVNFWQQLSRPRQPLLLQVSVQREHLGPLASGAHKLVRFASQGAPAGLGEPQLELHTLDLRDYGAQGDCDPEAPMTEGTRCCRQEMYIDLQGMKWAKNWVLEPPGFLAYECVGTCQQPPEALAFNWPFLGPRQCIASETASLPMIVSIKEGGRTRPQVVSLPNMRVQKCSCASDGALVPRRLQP
Sequence of Concanavalin-A (Canavalia ensiformis) (P02866 whole entry, looked up): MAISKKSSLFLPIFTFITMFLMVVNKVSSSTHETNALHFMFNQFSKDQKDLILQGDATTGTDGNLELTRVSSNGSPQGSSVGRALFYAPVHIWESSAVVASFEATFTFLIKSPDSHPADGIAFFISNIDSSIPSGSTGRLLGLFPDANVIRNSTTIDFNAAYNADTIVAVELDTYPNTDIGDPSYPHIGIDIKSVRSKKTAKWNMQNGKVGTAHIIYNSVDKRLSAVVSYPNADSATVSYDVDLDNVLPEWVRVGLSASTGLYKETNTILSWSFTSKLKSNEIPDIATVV
Sequence of Alpha-bungarotoxin (Bungarus multicinctus) (P60615 whole entry, looked up): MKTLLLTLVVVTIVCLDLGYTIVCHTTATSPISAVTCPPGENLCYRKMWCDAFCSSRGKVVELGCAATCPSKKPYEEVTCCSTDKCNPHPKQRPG

For the compound `[N-]=[N+]=Nc1ccccc1C[C@@]1(C(=O)N2CCOCC2)N=C(c2ccc(OCCCO)cc2)O[C@@H]1c1ccccc1N=[N+]=[N-]`, the composite z-score in test [1] was 0.457; in [3], 0.095; in test [4], 1.04; in test [5], 0.804; in test [6], -0.0398; in test [7], 0.102. The composite z-score in test [8] is 0.293; in test [9], 0.842; in test [10], 2; with Albumin (Bos taurus) it was 0.873; in test [12] it was 0.121; in test [13] it was -0.0286. Moreover, the composite z-score was 0.467 in test [14]; 1.24 in test [15]; 0.0649 in [16]; 1.33 with Sam68 (KHDRBS1); -0.338 in test [17]; 1.1 in test [18]. The z-score in [2] is -2.29. In addition, the composite Z-score in test [11] is 0.997 (inactive).
Consider `C=CCC1=C[C@H]2[C@H]([C@@H]3C=C[C@]2(CC=C)C(=O)[C@]32CO2)[C@@]2(CO2)C1=O`, for which the composite z-score in test [1] is -0.763; in test [3] it was 1.24; in test [4], -1.06; in test [5], -2.27; in test [6] it was 0.133; in test [7], -0.1. Further, the composite z-score in [8] is 2.17; in [9] it was 0.163; in test [10], 0.345; with Albumin (Bos taurus), -0.44; in [12], 0.519; in test [13], 0.082. Further, the composite z-score is -0.262 in test [14]; 0.104 in test [15]; -0.0222 in test [16]; -0.56 with Sam68 (KHDRBS1); 1.54 in test [17]; -1 in test [18]. Further, the z-score in [2] is -4.15. For the same compound, in test [11], the composite Z-score was 0.528 (inactive).
In the case of `NC(=O)[C@H]1[C@@H]2C(=O)O[C@@H](c3ccccc3)[C@@H](c3ccccc3)N2[C@@H](c2ccc(O)cc2)[C@]12C(=O)Nc1ccc(C#CCCO)cc12`, the composite z-score in [1] was -1.74; in test [3], -1.05; in test [4], -0.742; in test [5], 0.661; in test [6], -0.175; in test [7], -0.0769. The composite z-score in test [8] was -0.158; in [9], -0.819; in test [10], -1.58; with Albumin (Bos taurus), 0.0103; in test [12], -0.125; in test [13], -0.0645. Besides, the composite z-score is 0.72 in test [14]; -0.119 in test [15]; 0.0482 in [16]; -1.09 with Sam68 (KHDRBS1); -0.92 in [17]; -1.78 in test [18]. Further, the z-score in test [2] worked out at 0.179. In addition, in test [11], the composite Z-score is 0.049 (inactive).
Turning to `CCCNC(=O)[C@@H]1c2ccccc2C(=O)N(C2CCCCC2)[C@H]1c1ccc(CO)cc1`, the composite z-score in test [1] is 1.44; in [3], 0.454; in test [4], 0.674; in test [5], -0.616; in [6], -0.131; in test [7] it was 0.131. Moreover, the composite z-score was -0.278 in test [8]; 0.65 in test [9]; 0.765 in [10]; 0.334 with Albumin (Bos taurus); 0.103 in test [12]; -0.106 in [13]. The composite z-score in test [14] worked out at 0.293; in test [15] it was 2.72; in test [16], 0.711; with Sam68 (KHDRBS1), 1.29; in test [17], 0.179; in [18], 1.03. In test [2], this compound returned a z-score of -1.32. Moreover, in [11], the composite Z-score is 0.474 (inactive).
As to `C=C(/C(=C/C[C@@H](OC(=O)c1ccncc1)c1ccc(CO)o1)c1cnc2ccccc2c1)C(C)C`, the composite z-score in [1] was -1.09; in test [3] it was 0.846; in [4] it was 1.64; in test [5], -0.116; in [6] it was -0.124; in test [7], -0.0626. Further, the composite z-score is 0.221 in test [8]; 1.36 in test [9]; 0.474 in [10]; 0.485 in the test with Albumin (Bos taurus); 0.0225 in test [12]; -0.132 in test [13]. For the same compound, the composite z-score in [14] is 0.557; in [15], 0.606; in test [16] it was 0.367; in the test on Sam68 (KHDRBS1), 1.3; in test [17], 1.21; in test [18], 1.17. In test [2], this compound showed a z-score of -1.05. Besides, the composite Z-score in test [11] is 0.0431 (inactive).
